Test results as given in a collection of fitness landscapes (doi:10.1016/j.celrep.2020.107928).
Whole data set: some 81,000 sequences, median “one-hybrid fitness for binding parS DNA” near -0.17, cut for the highest 2% near 0.51. Only a selection was taken, and the highest values are over-represented in it overall.

B1: Caulobacter ParB omega fusion; a variant is named by its letters at X, in order, B8GW30 (parent)
chain: MESVVVGEPGMSEGRRGLGRGLSALLGEVDAAPAQAPGEQLGGSREAPIEILQRNPDQPRRTFREEDLEDLSNSIREKGVLQPILVRPSPDTAGEYQIVAGERAWRAAQRAGLKTVPIMVRELDDLAVLEIGIIENVQRADLNVLEEALSYKVLMEKFERTQENIAQTIGKSXSHVANXMRLLXLPDEVQSYLVSGELTAXHARAIAAAADPVALAKQIIEGGLSVRETEALARKAPNLSAGKSKGGRPPRVKDTDTQALESDLSSVLGLDVSIDHRGSTGTLTITYATLEQLDDLCNRLTRGI

Variants of: B1
Test: one-hybrid fitness for binding parS DNA (scaled: cognate 1, non-cognate 0); higher = stronger binding
Details: with parS DNA site
In short: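 Fitness here means the log change in variant-to-wild-type read ratio between plasmids sequenced before and after selection. That scale was set so cognate equals 1 and non-cognate equals 0. The selection was a bacterial one-hybrid screen of Caulobacter ParB libraries, four specificity codons randomised, in E. coli USO carrying a HIS3 reporter with the site 19 bp from the promoter, grown 48 hours at 37°C on M9-minus-histidine with 0.1 mM IPTG and 5 mM 3-AT.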

Variant	one-hybrid fitness for binding parS DNA
LLCV	≤ 0.2
RNEW	≤ 0.2
RGLN	≤ 0.2
RGLD	≤ 0.2
RGLS	0.65
GMLK	≤ 0.2
TTDG	≤ 0.2
RVIN	0.334
RVPH	≤ 0.2
RVIH	≤ 0.2
RVPN	≤ 0.2
RVIC	0.846
RVPC	0.637
HYPN	≤ 0.2
ITNM	≤ 0.2
RCKT	0.748
RSKT	0.796
RPKT	≤ 0.2
RDKT	≤ 0.2
RSKK	≤ 0.2
REKT	0.369
PRHS	≤ 0.2
MIYR	≤ 0.2
VPKS	≤ 0.2
TLQM	≤ 0.2

Variant	one-hybrid fitness for binding parS DNA
RYMA	0.553
RFMA	0.504
RTMA	0.582
SYMA	≤ 0.2
RRMA	0.809
RWMA	0.287
RSMA	0.576
NTMA	≤ 0.2
DRMA	≤ 0.2
NRMA	≤ 0.2
DTMA	≤ 0.2
AYMA	≤ 0.2
NGLP	≤ 0.2
DLGV	≤ 0.2
QGYV	≤ 0.2
HVLF	≤ 0.2
IQVR	≤ 0.2
RYHV	≤ 0.2
WPYE	≤ 0.2
RRPL	≤ 0.2
ALDW	≤ 0.2
VVHY	≤ 0.2
RKMA	0.54
RDMA	≤ 0.2
RMMA	0.643

Variant	one-hybrid fitness for binding parS DNA
RGMA	0.283
RIMA	0.6
RAMA	0.565
DVGK	0.252
PLIV	≤ 0.2
KHAR	≤ 0.2
MMTD	≤ 0.2
HGPW	≤ 0.2
CYVF	≤ 0.2
NKSN	≤ 0.2
THAA	≤ 0.2
HRMC	0.225
YECR	≤ 0.2
PLHI	≤ 0.2
EKSD	≤ 0.2
KREK	≤ 0.2
QAYP	≤ 0.2
PIYC	≤ 0.2
RCMA	0.609
RPMA	≤ 0.2
RLMA	0.613
RNMA	0.47
RHMA	0.503
VSPG	≤ 0.2
TMCY	≤ 0.2

Variant	one-hybrid fitness for binding parS DNA
DQLR	≤ 0.2
RRPP	≤ 0.2
RRPT	0.761
RRIT	0.693
RRPH	≤ 0.2
RRIF	≤ 0.2
RRID	≤ 0.2
DSHR	≤ 0.2
CMQS	≤ 0.2
SCFI	≤ 0.2
RRLC	0.669
RRRC	0.634
RRNQ	≤ 0.2
RRSC	0.596
RRLH	≤ 0.2
RRNF	≤ 0.2
RRRF	≤ 0.2
RRLP	≤ 0.2
RRSF	≤ 0.2
RRRQ	≤ 0.2
RRNC	0.615
RRSM	0.364
